# ± gives the standard deviation.
# Key:
# Details in all cases: modulator concentration 10 µM
# [1] = test system: RAW-Dual (murine macrophage reporter line); experiment: NF-kB reporter (SEAP) activity fold change vs agonist alone; higher = enhanced NF-kB activity
# Summary of the method: (§1)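 Compound reached 10 μM final in each well by pin transfer, onto RAW-Dual murine macrophage reporter cells seeded at 50 000 per well in 384-well plates. After 1 hour at 37 °C, the cells were stimulated overnight with a PRR agonist. SEAP in the supernatant was read with QUANTI-Blue at 620 nm absorbance for NF-κB, and Lucia luciferase was read with QUANTI-Luc luminescence for IRF. Each signal was turned into fold change against the mean agonist-only control on the same plate, and two replicate plates were averaged with propagated errors.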
# [2] = test system: RAW-Dual (murine macrophage reporter line); experiment: IRF reporter (Lucia luciferase) activity fold change vs agonist alone; higher = enhanced IRF activity
# Summary of the method: as §1
# [3] = test system: RAW-Dual (murine macrophage reporter line); experiment: viability score (confluency relative to resting cells, overnight) (fraction); higher = more viable, active = viable (0.7 or more)
# Summary of the method: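 RAW-Dual macrophages in 384-well plates were treated overnight with compound at 10 μM final. IncuCyte imaging recorded confluency, and IncuCyte software built two confluency masks across every imaged well. The viability score expresses confluency relative to resting cells and was judged against a cutoff, which a compound met only if both masks exceeded 70% of resting cells.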
# [4] = agonist: CpG ODN 1826 0.5 ug/mL
SMILES,"NF-kB reporter [1, 4]",NF-kB reporter ([1]; agonist: LPS 0.1 ug/mL),NF-kB reporter ([1]; agonist: MPLA […]),IRF reporter ([2]; agonist: 3'3'-cGAMP 10 ug/mL),IRF reporter ([2]; agonist: LPS 0.1 ug/mL),IRF reporter ([2]; agonist: MPLA […]),viability score [3]
Cl.Fc1ccc(C2CCNCC2COc2ccc3c(c2)OCO3)cc1 (configuration not stated),0.829 ± 0.23,0.938 ± 0.089,0.918 ± 0.058,0.916 ± 0.041,1.05 ± 0.18,1.07 ± 0.15,0.968 (active)
CC[C@@]1(O)C(=O)OCc2c1cc1n(c2=O)Cc2cc3c(CN(C)C)c(O)ccc3nc2-1 [Prestw-1196],2.33 ± 0.13,1.27 ± 0.08,2.43 ± 0.16,2.88 ± 0.099,3.79 ± 0.35,3.07 ± 0.43,0.689 (inactive)
COC(CNC(=O)COc1cccc2c1OC(C)(C)C2)c1ccc(Cl)s1 (configuration not stated),0.539 ± 0.028,1.19 ± 0.1,0.998 ± 0.043,0.873 ± 0.046,0.883 ± 0.06,1.14 ± 0.34,0.939 (active)
O=C(CCCn1c(=O)[nH]c2ccc(Br)cc2c1=O)NCC1CCCO1 (configuration not stated),0.965 ± 0.081,1.05 ± 0.099,0.931 ± 0.043,0.957 ± 0.057,1.04 ± 0.063,0.94 ± 0.25,1.02 (active)
COC(CNC(=O)c1cccc(Br)c1)c1ccccc1C (configuration not stated),0.649 ± 0.056,0.999 ± 0.097,0.873 ± 0.04,0.832 ± 0.032,0.96 ± 0.1,0.901 ± 0.21,1 (active)
CSc1nnc2c(n1)[nH]c1c(C)cccc12,1.01 ± 0.082,0.931 ± 0.096,0.904 ± 0.098,0.989 ± 0.066,1.31 ± 0.25,1.42 ± 0.33,1.02 (active)
Cl.Cl.OCCN1CCN(CC/C=C2/c3ccccc3Sc3ccc(C(F)(F)F)cc32)CC1,1.01 ± 0.046,1.03 ± 0.13,1.04 ± 0.1,0.959 ± 0.058,1.13 ± 0.23,1.22 ± 0.28,1.02 (active)
Cc1ccc(N2C(=O)CC(Nc3ccc(N4CCOCC4)cc3)C2=O)cc1 (configuration not stated),1.04 ± 0.11,1.09 ± 0.09,0.823 ± 0.057,0.641 ± 0.016,1.2 ± 0.16,0.908 ± 0.11,1.01 (active)
O=C(CCC(=O)NN=Cc1ccc(O)cc1O)NN=Cc1ccc(O)cc1O,0.934 ± 0.084,1.05 ± 0.067,0.978 ± 0.11,0.944 ± 0.042,1.52 ± 0.18,1.26 ± 0.13,0.994 (active)
O=C(Nc1cccc(C(F)(F)F)c1)Nc1cnn(CC2COc3ccccc3O2)c1 (configuration not stated),0.717 ± 0.05,0.934 ± 0.078,1.1 ± 0.059,0.913 ± 0.051,1.08 ± 0.12,1.78 ± 0.45,0.841 (active)
Oc1ccc(/C=C/c2cc(O)cc(O)c2)cc1,1.06 ± 0.16,1.23 ± 0.28,1.11 ± 0.084,0.695 ± 0.041,0.845 ± 0.13,0.798 ± 0.12,0.982 (active)
COc1ccccc1OCC(=O)NCC1CCN(C(C)C)CC1,1.12 ± 0.062,1.07 ± 0.099,0.92 ± 0.049,1.09 ± 0.099,1.13 ± 0.21,1.05 ± 0.34,0.991 (active)
CCOC(=O)C1=C(C)N(CC(C)C)C(=O)C1=Cc1cccc(Br)c1,1.05 ± 0.11,1.04 ± 0.069,0.869 ± 0.051,0.909 ± 0.03,0.963 ± 0.082,1.19 ± 0.2,0.992 (active)
CS(=O)(=O)O.Cc1c(O)cccc1C(=O)N[C@@H](CSc1ccccc1)[C@H](O)CN1C[C@H]2CCCC[C@H]2C[C@H]1C(=O)NC(C)(C)C,0.399 ± 0.017,0.968 ± 0.08,1.29 ± 0.07,1.09 ± 0.056,1.26 ± 0.29,1.32 ± 0.46,0.987 (active)
CC(=O)Nc1ccc(C(=O)Nc2ccccc2)c(NC(C)=O)c1,1.11 ± 0.088,0.852 ± 0.14,1.09 ± 0.051,0.726 ± 0.035,0.875 ± 0.087,0.747 ± 0.071,0.997 (active)
COC(=O)c1c(NC(=O)C2CCCCC2)sc2c1CC(C)(C)NC2(C)C,1.12 ± 0.095,1.24 ± 0.1,1.47 ± 0.16,0.764 ± 0.08,1.06 ± 0.1,1.82 ± 0.38,0.419 (inactive)
